Test results as given in PubChem BioAssay AID588342 (National Center for Advancing Translational Sciences (NCATS), 2011).
Hit rate of the full screen: of about 360,000 compounds, about 25,000 (6.9%) were called active. A call without a number means that no potency is given here. Not shown: some 9% with an inconclusive outcome. Calls follow the shape of the dose curve; as a rule, active = well fitted inhibition curve with a large enough effect; inconclusive = small, poorly fitted or top-dose-only effect; inactive = flat fitted curve, though single readings scatter. The sample as a whole holds a higher share of actives than the screen did.
Also: nearly all actives have a fitted effect of over 55% in size.
Potency is read from the fitted curve at half-maximal effect.

These compounds were tested against Luciferin 4-monooxygenase (Photinus pyralis) (UniProt P08659) (assay: qHTS profiling assay for firefly luciferase inhibitor/activator using purifed enzyme and Km concentrations of substrates (counterscreen for miR-21 project)). Conditions: purified FLuc, luminescence inhibition; series mostly up to 57.5 µM.
Chain of Luciferin 4-monooxygenase (Photinus pyralis) (P08659 whole entry, looked up): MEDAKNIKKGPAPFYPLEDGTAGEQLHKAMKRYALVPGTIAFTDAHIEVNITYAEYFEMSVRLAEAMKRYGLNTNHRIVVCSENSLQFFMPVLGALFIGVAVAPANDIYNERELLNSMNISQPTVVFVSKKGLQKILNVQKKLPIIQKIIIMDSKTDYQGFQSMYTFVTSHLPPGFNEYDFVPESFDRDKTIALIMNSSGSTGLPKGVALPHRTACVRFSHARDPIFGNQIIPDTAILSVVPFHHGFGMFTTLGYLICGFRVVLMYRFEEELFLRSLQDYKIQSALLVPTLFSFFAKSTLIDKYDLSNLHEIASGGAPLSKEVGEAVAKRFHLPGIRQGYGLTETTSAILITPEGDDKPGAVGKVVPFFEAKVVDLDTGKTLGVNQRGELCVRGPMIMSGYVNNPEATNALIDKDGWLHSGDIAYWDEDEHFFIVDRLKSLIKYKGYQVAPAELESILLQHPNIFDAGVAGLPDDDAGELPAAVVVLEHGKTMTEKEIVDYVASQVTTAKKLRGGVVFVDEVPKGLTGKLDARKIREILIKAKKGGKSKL
Procedure, shortened: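 Biochemical qHTS of compounds, final roughly 60 µM downward over six points, against 10 nM purified firefly luciferase using Km concentrations of substrates (10 uM D-luciferin, 10 uM ATP) in Tris acetate pH 7.5 buffer; luminescence output.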
In the case of `CCc1cc(CNC(=O)CC2C(=O)NCCN2CC2CCCCC2)on1` (stereo not given), the Potency is reported as “inactive”.
With `COc1ccc2c(c1)CCc1cn3ncc(C#N)c3nc1-2` the Potency was “inactive”.
For `Cc1cccc(-n2nc3c(c2NC(=O)c2cc4ccccc4o2)CS(=O)(=O)C3)c1`, the Potency was “inactive”.
With `O=C(NCCOc1ccccc1Cl)C(=O)Nc1ccccc1` the Potency was “inactive”.
With `CC1CC(C)CN(CCC(=O)Nc2ccc3c(c2)CCC3)C1` (stereo not given) the Potency was “inactive”.
In the case of `N#Cc1c(NC(=O)C2CCCO2)sc2c1CCCCC2` (stereo not given), the Potency is reported as 13.5 µM (active).
With `N/C(=N\OC(=O)c1ccc([N+](=O)[O-])cc1)c1ccccn1` the Potency was 0.601 µM (active).
`CC(=O)Nc1cccc(C(=O)OCC(=O)NCc2cc(C)c(O)c(C)c2)c1` was tested, and the Potency was 15.1 µM (active).
With `CN(Cc1ccc(F)cc1)C(=O)COc1ccc2ccccc2c1` the Potency was “inactive”.
`COc1cc(Cl)c(C)cc1NC(=O)CN1CCCCCC1` was tested, and the Potency was “inactive”.
For `O=C(CCSc1ccccc1)N1CCN(c2ccccc2F)CC1`, the Potency was 10.7 µM (active).
`Oc1ccc2ccccc2c1N=Nc1nccs1` was tested, and the Potency was 19 µM (active).
`CC(C)(C)OC(=O)N[C@H](C(=O)OC(C)(C)C)c1ccc(Br)cc1` was tested, and the Potency was “inactive”.
With `Cc1cc(C)cc(NC(=O)CCCc2nc(-c3ccccc3Cl)no2)c1` the Potency was “inactive”.
`CC(C)=C1SC(N2CCN(c3cccc(C)c3)CC2)=NC1=O` was tested, and the Potency was “inactive”.
In the case of `Cn1c(=O)cc(OCC(=O)N2CCN(c3ccccc3)CC2)c2ccccc21`, the Potency is reported as “inactive”.
With `COc1ccc(Nc2ncnc3sc(-c4ccccc4)cc23)c(OC)c1` the Potency was 19 µM (active).
For `CN(C)/N=C/c1cn(-c2ccccc2)nc1-c1cccnc1`, the Potency was “inactive”.
In the case of `COc1cc(OC)cc(C(=O)NCCSCc2ccco2)c1`, the Potency is reported as “inactive”.
For `CCNC(=O)CCc1nc(-c2ccc(C)cc2)no1`, the Potency was “inactive”.
In the case of `C=CCn1c(SCc2c(C(=O)OC)sc(N)c2C(=O)OC)nnc1-c1ccc(Cl)cc1`, the Potency is reported as “inactive”.
In the case of `CCn1c(=O)c(=O)n(CC)c2cc(N3CCCCC3)c(NC(=O)c3ccc(Cl)cc3)cc21`, the Potency is reported as “inactive”.
In the case of `Cc1ccccc1Nc1nc(N)nc(CSc2nnc3ccccn23)n1`, the Potency is reported as “inactive”.
With `O=C(NCc1ccccc1)C1CCN(C(=O)Cc2ccccc2)CC1` the Potency was “inactive”.
In the case of `Cc1ccc(C(=O)COC(=O)CCN2C(=O)C3C4CC(C(Br)C4Br)C3C2=O)cc1` (stereo not given), the Potency is reported as “inactive”.
`Cc1cc(C(=O)Cn2cnc3cc([N+](=O)[O-])ccc3c2=O)c(C)n1CC1CCCO1` (stereo not given) was tested, and the Potency was “inactive”.
For `CCn1c2ccccc2c2cc(CC(N)=O)ccc21`, the Potency was “inactive”.
With `COc1ccccc1Nc1nnc(SC(C)C(=O)NC2CC2)s1` (stereo not given) the Potency was “inactive”.
With `Cc1cc2c(=O)n(CC(=O)NCC(=O)Nc3ccc(C(C)C)cc3)cnc2s1` the Potency was “inactive”.
With `Cc1cc(C(=O)OCC(=O)N2c3ccccc3NC(=O)C2(C)C)c(C)n1-c1ccccc1` the Potency was “inactive”.
With `COc1ccccc1CNC(=O)CCCCn1c(=O)c2ccccc2n(CC(=O)Nc2cc(Cl)ccc2C)c1=O` the Potency was “inactive”.
For `CCC(=O)Nc1ccc(C(=O)Nc2cccc(OC)c2)cc1`, the Potency was 23.9 µM (active).
For `COc1cccc(NC(=O)CN(C)C(=O)/C=C/c2cn(-c3ccccc3)nc2-c2cccs2)c1`, the Potency was “inactive”.
`Cc1ccc(NC(=O)Nc2cccnc2)cc1` was tested, and the Potency was 10.7 µM (active).
With `COc1ccc(-c2cc(C(=O)N(C)Cc3ccccc3)c3ccccc3n2)cc1` the Potency was 10.7 µM (active).
In the case of `Cc1ccc(S(=O)(=O)N2CCCCC2)cc1NC(=O)[C@@H]1CCCN1C(=O)c1cccs1`, the Potency is reported as “inactive”.
With `CCC(=O)N1CCc2cc(S(=O)(=O)NC(Cc3ccccc3)C(=O)NCc3ccc(C)cc3)ccc21` (stereo not given) the Potency was “inactive”.
With `COc1cccc(C(=O)Nc2ccc(N3CCCC3)cc2)c1` the Potency was 4.26 µM (active).
With `CSc1ncc(Cl)c(C(=O)Nc2ccc(S(=O)(=O)N3CCCC(C)C3)cc2)n1` (stereo not given) the Potency was “inactive”.
With `CCOC(=O)c1oc2ccc(S(=O)(=O)n3nc(-c4ccccc4OC)cc3N)cc2c1C` the Potency was “inactive”.
`O=C(c1ccc(Cl)c(Cl)c1)N1CCCC1` was tested, and the Potency was “inactive”.
`COc1cccc(CNC(=O)C(NS(=O)(=O)c2ccc3nc(C)sc3c2)C(C)C)c1` (stereo not given) was tested, and the Potency was “inactive”.
For `COc1cccc(NC(=O)C(=O)c2cn(CC(=O)N3CCOCC3)c3ccccc23)c1`, the Potency was 5.36 µM (active).
`O=C(CSc1nc2ccccc2c(=O)n1-c1ccc(F)cc1)NC1CC1` was tested, and the Potency was “inactive”.
In the case of `O=C(COc1ccc(Cl)cc1)Nc1ccc2oc(=O)ccc2c1`, the Potency is reported as “inactive”.
With `COc1ccc(C(C#N)Nc2ccc(C)cc2)cc1` (stereo not given) the Potency was 1.69 µM (active).
With `Cc1cc[n+](-c2[nH]c(=O)sc2/C=N/NC(=O)c2ccccc2[O-])cc1C` the Potency was “inactive”.
With `COc1ccc2nc(Nc3nc(-c4cc5ccccc5oc4=O)cs3)sc2c1` the Potency was 0.849 µM (active).
In the case of `CC1CN(C(=S)SCC(=O)c2ccccc2)CC(C)O1` (stereo not given), the Potency is reported as “inactive”.
`Cc1cc(C)cc(N(CC(=O)NC2CCCC2)C(=O)CCC(=O)Nc2cc(C)on2)c1` was tested, and the Potency was “inactive”.
In the case of `CCOC(=O)c1c(-c2ccc(C)cc2)csc1/N=C(\C)C1=C(O)c2ccccc2C1=O`, the Potency is reported as 2.69 µM (active).
In the case of `COC(=O)c1ccc(NC(=S)Nc2cccc(C)n2)cc1`, the Potency is reported as “inactive”.
For `CCn1cc2nc(SCc3ccccc3Cl)n(CCc3ccccc3)c(=O)c2n1`, the Potency was “inactive”.
With `Cc1[nH]n(-c2ccccc2)c(=O)c1/C=N/NC(=O)c1ccoc1C` the Potency was 21.3 µM (active).
For `COc1ccc2nc(/N=C(\N)NC(=O)Nc3ccccc3)nc(C)c2c1`, the Potency was 26.9 µM (active).
In the case of `CCc1ccc(NC(=O)CN2C(=O)CCSc3ccc(S(=O)(=O)N4CCCC4)cc32)cc1`, the Potency is reported as “inactive”.
With `CCc1ccc(NC(=O)Cn2ncn3c(cc4ccccc43)c2=O)cc1` the Potency was “inactive”.
For `CCOc1ccc(NC(=O)CCC(=O)N2CC(C)Oc3ccc(C)cc32)cc1` (stereo not given), the Potency was “inactive”.
For `CCOc1ccc(NC(=O)c2cn(C3CCCCC3)c(=O)c3c2c2ccccc2n3C)cc1`, the Potency was “inactive”.
For `O=C(CSc1ncnc2c1cnn2CCc1ccccc1)Nc1ccc(F)cc1`, the Potency was “inactive”.
`CCOC(=O)c1c(C)[nH]c(CCC(=O)NCCCN2CCN(c3cccc(Cl)c3)CC2)c1C` was tested, and the Potency was “inactive”.
With `CSCCC(NC(=O)c1ccco1)C(=O)NCCc1ccc(F)cc1` (stereo not given) the Potency was “inactive”.
In the case of `CNS(=O)(=O)c1cccc(C(=O)OCC(=O)N2c3ccccc3NC(=O)C2(C)C)c1`, the Potency is reported as “inactive”.
In the case of `O=C1C2C3C=CC(C4CC34)C2C(=O)N1/N=C/c1ccc(-c2ccccc2[N+](=O)[O-])o1` (stereo not given), the Potency is reported as 10.7 µM (active).
`Cc1ccc(-c2noc(CSc3nnc(-c4cccs4)n3C)n2)cc1` was tested, and the Potency was “inactive”.
With `COc1ccc(S(=O)(=O)N2CCN(C(C)C(=O)Nc3ccc(C(C)C)cc3)CC2)cc1` (stereo not given) the Potency was “inactive”.
With `Cc1ccc(S(=O)(=O)CCC(=O)OCC(=O)N(C)C2CCS(=O)(=O)C2)cc1` (stereo not given) the Potency was “inactive”.
For `CC(C)NS(=O)(=O)c1ccc(NC(=O)C2CCCCC2)cc1`, the Potency was “inactive”.
In the case of `Clc1ccc(CSc2nnc(/C=C/c3ccccc3)o2)c(Cl)c1`, the Potency is reported as “inactive”.
For `Cc1cc(OC(C)C(=O)Nc2sc3c(c2C(N)=O)CCCC3)ccc1Cl` (stereo not given), the Potency was “inactive”.
With `FC(F)Oc1ccc(NC(=S)NCc2ccco2)cc1Cl` the Potency was “inactive”.
For `Cc1ccc(C(C[N+](=O)[O-])c2c(C)cc3ccccn23)cc1` (stereo not given), the Potency was “inactive”.
For `Cc1cc(C)c(NC(=O)Cn2c(SCC(=O)NCc3ccccc3)nc3ccccc32)c(C)c1`, the Potency was “inactive”.
`CC(C)OC(=O)CN1C(=O)C(=O)c2ccccc21` was tested, and the Potency was “inactive”.
For `COc1cccc(N(C(=O)c2snc(C(N)=O)c2N)C(C(=O)NCC2CCCO2)c2c[nH]c3ccccc23)c1` (stereo not given), the Potency was “inactive”.
`CC(C)c1ccc(C(=O)NCCCc2ccccc2)cc1` was tested, and the Potency was 10.7 µM (active).
`CCc1ccccc1NC(=O)CN(C)C(=O)c1cc(C2CC2)nn1-c1ccccc1` was tested, and the Potency was “inactive”.
With `O=C(CC1Oc2ccccc2NC1=O)NCc1ccc(F)cc1` (stereo not given) the Potency was “inactive”.
In the case of `CC(=O)NC(=S)Nc1ccc(NC(=O)c2cccnc2)cc1`, the Potency is reported as “inactive”.
In the case of `CCOC(=O)CSc1nc2ccc(C)cc2[nH]1`, the Potency is reported as 16.9 µM (active).
`COc1ccc(NC(=O)CSc2nc3ccccc3c(=O)n2C)cc1` was tested, and the Potency was “inactive”.
With `COc1cc(Cl)ccc1OCc1cc(C(=O)N2CC[C@@H]3CCCC[C@H]3C2)no1` the Potency was 23.9 µM (active).
With `CCCNC(=O)c1c(Cl)cnn1-c1ccc(C)cc1` the Potency was 9.53 µM (active).
`Cc1ccc(S(=O)(=O)CC(=O)Nc2nnc(C)s2)cc1` was tested, and the Potency was “inactive”.
`COc1cc2ccccc2cc1C(=O)Nc1ccc(N2CCOCC2)cc1` was tested, and the Potency was “inactive”.
`CCN(CC)CCN1C(=O)C(=O)/C(=C(/O)c2cnn(-c3ccccc3)c2C)C1c1cccs1` (stereo not given) was tested, and the Potency was 21.3 µM (active).
With `CCOc1ccc(C2C(C(=O)Nc3ccc(Cl)cc3)=C(C)Nc3nc(C(F)(F)F)nn32)cc1` (stereo not given) the Potency was “inactive”.
In the case of `Cc1ccc(Nc2ncnc3c2cnn3C)c(C)c1`, the Potency is reported as “inactive”.
With `COc1ccc(CCNC(=O)c2cc(=O)c3c(C)cc(C)cc3o2)cc1OC` the Potency was “inactive”.
For `COCCn1c(C)cc(C2=NNC(=Nc3ccc(F)cc3)SC2)c1C`, the Potency was 3.38 µM (active).
`N#Cc1nc(Cc2cccc3ccccc23)oc1NCc1ccc2c(c1)OCO2` was tested, and the Potency was “inactive”.
`O=C(/C=C/c1ccco1)Nc1ccc(Oc2ccccc2)cc1` was tested, and the Potency was 6.01 µM (active).
`CC(C)c1ccc(S(=O)(=O)N2CCC3(CC2)OCCO3)cc1` was tested, and the Potency was “inactive”.
With `COc1ccccc1OCCCC(=O)Nc1ccc2c(c1)OCCO2` the Potency was “inactive”.
With `CC(=O)c1ccc(NC(=O)COc2ccccc2-c2nc(-c3ccccc3)no2)cc1` the Potency was “inactive”.
For `CC(C)CNc1ncnc2c1nnn2C`, the Potency was “inactive”.
`COc1ccc2ncc3c(-c4ccc(C)c(C)c4)nn(CC(=O)NC4CCCC4)c3c2c1` was tested, and the Potency was “inactive”.
`Cc1ccccc1NC(=O)CSc1nc2ccc(Nc3nc(N4CCOCC4)nc(N4CCOCC4)n3)cc2s1` was tested, and the Potency was “inactive”.
In the case of `CCCNC(=O)CCC(=O)N1Cc2ccccc2Oc2ncccc21`, the Potency is reported as “inactive”.
In the case of `O=C(NNC(=O)c1ccc(Cl)cc1Cl)c1cccs1`, the Potency is reported as 12 µM (active).
`COc1ccc(/C=N/N(C)C2=NS(=O)(=O)c3ccccc32)cc1OC` was tested, and the Potency was “inactive”.
`O=C(Cc1cc(=O)[nH][nH]1)N/N=C/c1ccccc1[N+](=O)[O-]` was tested, and the Potency was “inactive”.
With `CCOC(=O)C1CCN(c2nc3c(S(=O)(=O)c4ccc(CC)cc4)nnn3c3ccc(Cl)cc23)CC1` the Potency was “inactive”.
With `CC(=O)c1ccc(NC(=O)c2nc3nc(C)cc(C(F)F)n3n2)cc1` the Potency was “inactive”.
For `CCc1ccc(Sc2cc(C(=O)NCCCOC(C)C)c3ccccc3n2)cc1`, the Potency was “inactive”.
